# ELG1 DNA repair: inhibitors of ELG1-dependent DNA repair in HEK293T cells; HEK293T ELG1-luciferase reporter, luminescence, 16 h; DNA damage induced by 5-fluorouridine; Potency, µM (series often up to 46.1 µM), for inactives: at the top dose activity change, negative = inhibition, actives largely listed as inhibitors; AID 504467; 330,000 compounds, 2.3% hits; also: % is scaled to controls: 0 for no effect and ±100 for the full control effect; nearly all actives have a fitted effect of over 55% in size
#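 5-Fluorouridine DNA damage + compound/DMSO, 2,000 cells/well, 16 h, 37 °C/5% CO2. ONE-Glo, 30 min RT, luminescence. Readout = decrease in reporter signal.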
# ELG1 genotoxic: inducers of genotoxicity in HEK293T ELG1-luciferase cells. HEK293T ELG1-luciferase reporter, luminescence, 16 h. Potency, µM (titrated, usually from 46 µM), for the others: at the top dose activity change, positive = activation, actives largely listed as activators. 330,000 compounds, 1.3% hits. AID 504466; also: % of control where 0% means no effect; nearly all actives have a fitted effect of over 60% in size
#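 HEK293T cells expressing luciferase-tagged ELG1 were treated with compound or DMSO for 16 hr at 37°C. Luciferase activity was then read after 30 min with ONE-Glo at room temperature; rising signal flags genetic stress.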
# SMN2 splice up: SMN2 splice variant enhancement; HEK293 SMN2-luciferase splicing reporter, luminescence, 30-36 h; Potency, µM (doses to about 46.1 µM), inactives show at the top dose activity change, positive = activation, actives largely listed as activators; 210,000 compounds, 2.8% hits; AID 1458; also: % of control where 0% means no effect; nearly all actives have a fitted effect of over 55% in size
#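 HEK293 cells carry an SMN2 […]–luciferase reporter in which exon 7 inclusion puts luciferase in frame. Cells were plated 10-12 h before compound addition, then incubated 30-36 h at 37C. ONE-Glo luminescence was read; sodium butyrate at 4.5 mM final served as control.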
# Rab9 prom act: Rab9 promoter activation; Huh7 Rab9 promoter-luciferase reporter, luminescence, 24 h; Potency, µM (series often up to 9.22 µM), for the others: top-dose activation, negative = inhibition, most hits filed as activators; 320,000 compounds, 2.8% hits; also: % of control where 0% means no effect; nearly all actives have a fitted effect of over 60% in size
#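 Huh7 cells stably carrying Rab9 promoter–luciferase reporter, plated 1500 cells/well, compound added after 2 h and incubated 24 h at 37 °C; luciferase luminescence then read after 10 min with detection reagent.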
# NPC1 promoter act: NPC1 promoter activation; Huh7 NPC1 promoter luciferase reporter, 24 h; Potency, µM (titrated, usually from 9.22 µM), for inactives: at the top dose activation, actives largely listed as activators; 320,000 compounds, 2.4% hits; AID 485313; also: % of control where 0% means no effect; nearly all actives have a fitted effect of over 60% in size
#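 Stable NPC1-promoter luciferase Huh7 line; cpd (DMSO) 24 h, 37 °C, 5% CO2; Amplite luciferase reagent 10 min RT; luminescence readout. qHTS format.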
# FLuc counter: firefly luciferase modulation, counter-screen for miR-21 project | P08659 | 360,000 compounds, 6.9% hits | Potency, µM (doses to about 57.5 µM), for the others: at the highest dose activity change, negative = inhibition, hits mostly inhibitors | purified FLuc, Km substrates, luminescence inhibition;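 also: plate controls were vehicle for no effect and reference inhibitor for full effect; nearly all actives have a fitted effect of over 55% in size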
# Target sequence (P08659 whole entry, looked up): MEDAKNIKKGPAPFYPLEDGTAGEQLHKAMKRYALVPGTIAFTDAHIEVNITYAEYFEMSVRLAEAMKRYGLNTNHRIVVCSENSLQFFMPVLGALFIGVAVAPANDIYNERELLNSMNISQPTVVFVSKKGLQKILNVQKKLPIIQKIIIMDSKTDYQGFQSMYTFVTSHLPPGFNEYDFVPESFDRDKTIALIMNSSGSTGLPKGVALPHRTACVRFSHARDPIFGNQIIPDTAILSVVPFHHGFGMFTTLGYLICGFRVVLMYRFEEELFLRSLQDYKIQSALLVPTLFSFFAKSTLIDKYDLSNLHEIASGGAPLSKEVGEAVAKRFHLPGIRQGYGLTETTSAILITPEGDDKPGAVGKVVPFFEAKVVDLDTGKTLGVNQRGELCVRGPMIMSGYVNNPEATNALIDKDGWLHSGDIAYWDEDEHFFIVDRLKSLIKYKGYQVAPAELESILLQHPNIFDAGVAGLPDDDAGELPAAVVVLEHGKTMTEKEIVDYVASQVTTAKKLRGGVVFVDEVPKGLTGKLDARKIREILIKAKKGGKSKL
#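 Purified P. pyralis luciferase, 10 nM final, with Km-level 10 uM D-luciferin and 10 uM ATP in 50 mM Tris acetate pH 7.5, 10 mM Mg acetate, 0.01% Tween-20, 0.05% BSA; 6-point qHTS titration about 60 µM downward; luminescence read.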
# Numbers without * were called inactive; ? = inconclusive; nt = no result shown; [ ] = remark or other dose. In the library only some 9.4% were active in any assay of this set; here they are far more common. Calls follow the shape of the dose curve; as a rule, active = well fitted curve in the direction sought with a large enough effect; inconclusive = small, poorly fitted or top-dose-only effect, or another doubt; inactive = no such curve, though single readings can be large; an effect the other way counts as inactive or inconclusive. Potency is read from the fitted curve at half-maximal effect.
SMILES,ELG1 DNA repair,ELG1 genotoxic,SMN2 splice up,Rab9 prom act,NPC1 promoter act,FLuc counter
Cc1ccc(NC(=O)Cn2nnc(-c3nc(-c4ccncc4)no3)c2N)cc1,nt,nt,nt,nt,nt,-3.9%
O=C(Nc1ccc(O)c2c(=O)cc(-c3ccccc3Cl)oc12)c1ccc(F)cc1,12.3%,6.8%,nt,0.9%,1.9%,0.4%
COc1ccc(-n2cc(CN[C@H]3CCCCNC3=O)c(-c3cccc(F)c3)n2)cc1,?,-1.6%,nt,-0.1%,-1.2%,16.9µM*
CCCCn1c(SCc2nc3ccccc3s2)nc2cc(S(N)(=O)=O)ccc21,18.4µM*,-4.5%,-34.6%,0.0%,7.2%,?
Cc1ccc(CCNC(=O)CCSCc2ccccc2F)cc1,nt,nt,nt,nt,nt,-13.9%
O=C(Nc1cccc(Cl)c1)Nc1nccs1,?,-0.9%,-8.7%,?,?,19µM*
O=C(/C=C/c1ccc([N+](=O)[O-])cc1)Nc1cccc(C(=O)Nc2ccccc2C(=O)O)c1,-3.6%,-9.4%,nt,-5.9%,-2.6%,5.36µM*
CC(=O)OCCCN1c2ccccc2Nc2nnc(-c3ccccc3)cc21,?,?,14.1µM*,1.58µM*,1.78µM*,2.39µM*
Cc1ccc(C)c(NC(=O)COC(=O)c2cccc3c2C(=O)c2ccccc2C3=O)c1,23.1µM*,-8.0%,-21.6%,-11.5%,-3.8%,-0.4%
CCn1nc(NC(=O)C2CCCO2)c2cc3cc(C)ccc3nc21 (centres undefined),?,14.9%,?,?,28.7%,16.9µM*
Cc1nc2ccccc2c2oc(C(=O)N3CCc4ccccc4C3)cc12,25.9µM*,-18.2%,-22.5%,-4.5%,-0.3%,-10.5%
COc1ccccc1OCc1cc(-c2ccccc2)no1,?,?,12.6µM*,2.51µM*,3.55µM*,9.53µM*
Nc1ccccc1Nc1cc(-c2ccccc2)[nH]n1,?,7.5%,?,-15.9%,-27.8%,10.7µM*
COc1ccccc1NS(=O)(=O)c1ccc(C(=O)OCC(=O)NCc2ccco2)cc1,-0.5%,0.5%,-8.3%,-7.4%,-1.6%,3.9%
COc1ccc(-c2nc(SCc3ccccc3)n(S(C)(=O)=O)n2)cc1,?,4.4%,5.9%,26.0%,6.4%,nt
COc1cccc(-c2oc3ccc(C)cc3c(=O)c2O)c1,nt,nt,10µM*,nt,nt,2.69µM*
Cc1cccc(NC(=O)COc2cccc3c2CCN(C)C3=O)c1C,?,-2.1%,-33.5%,-8.7%,-3.4%,0.0%
CCOc1ccccc1-n1nnnc1SCc1nc2ccccc2s1,?,-4.3%,-27.9%,17.2%,14.4%,13.5µM*
O=C1/C(=C/c2cccc(F)c2)Oc2cc(O)ccc21,?,1.2%,nt,5.4%,18.5%,10.7µM*
O=C(CCn1c(=O)sc2ccccc21)NCCC1=CCCCC1,?,-7.8%,4.1%,3.2%,2.1%,-3.5%
CCc1ccc2oc(-c3ccc(C)c(NC(=O)c4ccc(C#N)cc4F)c3)nc2c1,nt,nt,-10.2%,nt,nt,16.9µM*
Cc1cccc(C)c1N1CCN(C(=O)Nc2ccc3c(c2)OCCO3)CC1,?,-0.3%,-13.4%,?,?,9.53µM*
Cc1ccc(NC(=O)c2cncc(Br)c2)c(O)c1,8.3%,-1.4%,?,?,?,16.9µM*
O=C1C2C3C=CC(C3)C2C(=O)N1c1ccc(-c2nc3ccccc3o2)cc1 (centres undefined),?,1.84µM*,12.6µM*,1.41µM*,1.41µM*,2.69µM*
COC(=O)C1=C(O)/C(=C/c2cccc(OC)c2O)N=C1C,21.2%,13.2%,nt,?,-3.7%,15.1µM*
SMILES,ELG1 DNA repair,ELG1 genotoxic,SMN2 splice up,Rab9 prom act,NPC1 promoter act,FLuc counter
O=C(Nc1ccc2ccccc2c1)c1ccc(Br)o1,?,?,nt,3.55µM*,3.55µM*,5.36µM*
CC(C)(C)c1ccc(/C=C2\SC(=O)N(CCNC(=O)c3cccc(S(=O)(=O)N4CCOCC4)c3)C2=O)cc1,?,?,-53.1%,0.891µM*,0.708µM*,0.536µM*
Cn1c(SCC(=O)N2CCCc3ccccc32)ncc(C(=O)Nc2ccccc2)c1=O,nt,nt,nt,nt,nt,-2.3%
Cc1ccc(/C=N/N2CCN(c3ccccc3)CC2)cc1,?,?,?,3.55µM*,?,-19.2%
CC(C)N(C(=O)COC(=O)c1cccnc1Cl)c1ccccc1,2.9%,-0.2%,nt,nt,nt,nt
COc1ccc(-c2csc(Nc3ccc(S(N)(=O)=O)cc3)n2)cc1OC,?,-14.2%,nt,-1.5%,-12.3%,-16.5%
COc1cc(/C=C2\SC(=S)N(CCC(=O)N3CCN(C)CC3)C2=O)cc(OC)c1OC,1.1%,-4.9%,nt,-2.3%,-5.9%,-1.2%
O=C(NCc1ccc(F)cc1)c1c2c(nc3ccccc13)CCN(Cc1ccccc1)C2,0.8%,0.1%,19.0%,-4.2%,-3.3%,12.0%
CCN(CC)c1ccc(NC(=O)c2cccc(C)c2OC)c(C)c1,?,?,?,?,1.12µM*,10.7µM*
CN(C(=O)CSc1nc2ccccc2n1CC(=O)N(C)c1ccc(F)cc1)c1ccccc1,nt,nt,nt,nt,nt,-2.5%
Cc1ccc(-c2nn(-c3cccc([N+](=O)[O-])c3)c3c2cnc2ccc(F)cc23)cc1,nt,nt,nt,nt,nt,-0.2%
CCOCCOC(=O)COc1ccc(N2C(=O)c3ccccc3C2=O)cc1,-2.6%,-6.8%,2.3%,-5.9%,-6.5%,19µM*
COC(=O)c1scc(-c2ccc(C)cc2)c1S(=O)(=O)N1CCN(c2cccc(Cl)c2)CC1,nt,nt,nt,nt,nt,1.9%
O=C(CSc1nnnn1-c1ccc2c(c1)OCCO2)Nc1nc2c(s1)CCCC2,20.6µM*,-2.9%,-33.4%,-3.7%,22.6%,-6.9%
CCCOC(=O)c1ccc(NC(=O)Cc2cccs2)cc1,?,?,nt,?,?,19µM*
Cc1ccc(NC(=O)c2ccc(CSc3ccccn3)cc2)c(O)c1,-7.1%,0.1%,nt,11.2%,11.6%,23.9µM*
Cc1ccccc1NC(=O)c1c(C)oc2ccc(O)c(CN(C)Cc3ccccc3)c12,nt,nt,-17.5%,nt,nt,-17.7%
Cc1ccc(NC(=O)c2onc(C)c2Cl)cc1,?,16.4µM*,14.1µM*,?,14.7%,13.5µM*
CN(C)N=Nc1ccc(S(N)(=O)=O)cc1,14.5%,3.0%,nt,-9.4%,-1.2%,-1.8%
COc1ccc(NC(=O)Cn2c(=O)nc(-c3ccccc3)c3ccccc32)cc1OC,nt,nt,nt,nt,nt,-3.3%
N#Cc1sc2nc3c(c(-c4ccco4)c2c1N)CCCC3,0.0%,1.1%,-10.2%,-1.2%,-5.2%,2.8%
Cc1ccc(CNC(=O)c2cc3c(s2)-c2ccccc2SC3)cc1,nt,nt,-52.5%,nt,nt,-5.5%

# Source: PubChem BioAssay
